Among all 3,400 compounds or so, about 840 (25%) were called active. About 11% were inconclusive and are not listed. Not all results are given here. Results with a measured potency or affinity are listed apart. A number with no mark means an inactive call.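 The calls were made as follows: active = fitted half-maximal concentration of signal decrease at or below twice the sample's top tested concentration; inconclusive = flat curve between -70 and -30 percent, or poor fit; inactive = flat within 30 percent, signal rise, or potency above limit.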
Experiment: T. gondii growth inhibition with IFN-gamma, dose response, cell-based, ME49Luc, HeLa, luciferase, 72 h (AID 1259418)
Details: T. gondii ME49Luc in IFN-y HeLa, hits give low values, -100% = high-dose IFN-γ control wells; at 19.5 µM unless noted

Row | SMILES | max activity
1 | Cc1cnc(N2C[C@@H](c3ccccc3)[C@@]3(CCNC3=O)C2)nc1 | 22.8%
2 | Cc1ccc(-n2ncc3c(NCC4CCCO4)ncnc32)c(C)c1 (stereo not given) | 9.91% [at 0.16 µM]
3 | COc1ccc(CNC(=O)CCC2N=C3c4ccccc4N=C(SCc4cc(=O)n5cc(Cl)ccc5n4)N3C2=O)cc1 (stereo not given) | -8.86% [at 1.35 µM]
4 | CSc1ccc(-c2noc(-c3nnn(Cc4nc(-c5cccc(C)c5)oc4C)c3C)n2)cc1 | -16.4% [at 0.16 µM]
5 | Cc1ccc(OCC(=O)Nc2cncc(-c3nc4ccccc4o3)c2)cc1 | 10.2% [at 1.35 µM]
6 | Cc1nc(CCNC(=O)[C@H]2CCCN2S(=O)(=O)c2ccc3c(c2)CCCC3)cs1 | 26.6% [at 0.35 µM]
7 | Cc1ccc2c(c1)cc(S(=O)(=O)c1ccccc1)c(=O)n2CC(=O)NCc1ccc2c(c1)OCO2 | -10.2% [at 0.68 µM]
8 | Cc1cccc(CNC2=NCCNC23CCN(S(=O)(=O)c2ccc(C)c(C)c2)CC3)c1 | -21.5%
9 | Cc1ccc(S(=O)(=O)N2CCC3(CC2)NCCN=C3NCc2ccccc2C)c(C)c1 | -17.1%
10 | COCCCNC1=NCCNC12CCN(S(=O)(=O)c1ccc(C)cc1C)CC2 | 13.7% [at 10 µM]
11 | Cc1ccccc1CNC1=NCCNC12CCN(S(=O)(=O)c1cccs1)CC2 | 21.2% [at 10 µM]
12 | O=C(CC1N=C2c3ccccc3N=C(SCc3cc(=O)n4ccccc4n3)N2C1=O)NCc1ccc2c(c1)OCO2 (stereo not given) | 49.3%
13 | Cc1nc(OCC(=O)Nc2ccc(C)c(C)c2)c2ccccc2n1 | 14.4% [at 0.16 µM]
14 | O=C(Nc1ccc(Cl)cc1)N1C[C@H]2[C@@H](c3ccccc31)[C@@H](CO)N2CC1CCCCC1 | 10.8% [at 10 µM]
15 | CSc1cccc(NC(=O)CN2CCC3(CC2)N=C(c2ccc(F)cc2)C(=O)N3)c1 | 9.26%
16 | COc1ccccc1-c1nc(CN2CCc3c(sc4c3CCCC4)C2c2ccccc2)c(C)o1 (stereo not given) | 10.8% [at 0.038 µM]
17 | COc1ccc(CN2CCO[C@H]3[C@H]2CC[C@H]3OCCCn2cccn2)cc1 | 14.7% [at 5 µM]
18 | COc1ccc(CN2C[C@@H]3CN(Cc4cnn(C)c4)C[C@H]3C2=O)cc1 | 20.7%
19 | Cc1nc2c(cnn2-c2ccccc2)c(=O)n1-c1cccc2ccccc12 | 22.6% [at 10 µM]
20 | COc1ccc2c(c1)NC1(CCN(C(=O)c3ccccc3Cl)CC1)c1cccn1-2 | -5.12%
21 | CCOc1ccc(-c2nc(Cn3c(=O)c4c(C)cc(C)nc4n(-c4ccccc4)c3=O)c(C)o2)cc1 | 8.31% [at 0.16 µM]
22 | COc1ccc(NC(=O)N2CCCCN3[C@@H](CO)[C@H](c4ccc(-c5ccccc5F)cc4)[C@@H]3C2)cc1 | 20.7% [at 5 µM]
23 | O=C(Nc1ccccc1F)N1CCCCN2[C@H](C1)[C@H](c1ccc(/C=C/c3ccccc3)cc1)[C@@H]2CO | 35.7% [at 10 µM]

Row | SMILES | max activity
24 | CCc1ccc(-n2nnc(C(=O)N3CCC(N4CCCCC4)CC3)c2-c2ccncc2)cc1 | 6.73% [at 5 µM]
25 | Cc1[nH]c2ccccc2c1C(=O)C(=O)NC1CC(=O)N(c2ccc3c(c2)OCCO3)C1 (stereo not given) | 7.24%
26 | Cc1ccc(-c2coc(-c3ccc(NC(=O)COc4ccccc4C)cc3)n2)c(C)c1 | -20.2% [at 1.35 µM]
27 | COc1ccc(-c2nc(N(C)C3CCCCC3)c3ccccc3n2)cc1 | 11.7%
28 | COc1ccccc1Nc1nc(-c2ccc(Cl)cc2)nc2ccccc12 | -18.5% [at 0.68 µM]
29 | Cc1ccsc1C(=O)Nc1ccc(-c2nc(-c3ccccc3)co2)cc1 | 30.4% [at 0.68 µM]
30 | COc1cccc(N(Cc2nc(-c3ccccc3)oc2C)S(=O)(=O)c2ccc(C)cc2)c1 | -7.21% [at 1.35 µM]
31 | O=C(Cn1c(=O)c(S(=O)(=O)c2ccccc2)cc2ccccc21)NC1CCCC1 | 9.84% [at 0.35 µM]
32 | CCOc1ccccc1-c1nc(CN2CCc3c(sc4c3CCCC4)C2c2ccccc2)c(C)o1 (stereo not given) | 19.5%
33 | CC1=CCC=CC1C(=O)Nc1ccc2c(c1)CCC(=O)N2C (stereo not given) | 56.7%
34 | Cc1ccc(-c2coc(-c3ccc(NC(=O)Nc4ccccc4)cc3)n2)cc1 | -15.8%
35 | Cc1ccc(-c2coc(-c3ccc(NC(=O)COc4ccc(F)cc4)cc3)n2)c(C)c1 | 10.4% [at 0.35 µM]
36 | Cc1cc(C)cc(S(=O)(=O)N2CCC3(CC2)NCCN=C3NCc2cccc(F)c2)c1 | -38.9%
37 | COCCCNC1=NCCNC12CCN(S(=O)(=O)c1cc(C)cc(C)c1)CC2 | 11.6% [at 10 µM]
38 | Cc1nc(-c2ccc(F)cc2)sc1-c1ccc(SCc2ccc(Cl)c(Cl)c2)nn1 | 7.38% [at 2.6 µM]
39 | COc1cc(NC(=O)CN2CCC3(CC2)N=C(c2ccc(F)cc2)C(=O)N3)cc(OC)c1 | 16.7% [at 10 µM]
40 | O=C(COc1ccc(Br)cc1)Nc1cncc(-c2nc3ccccc3o2)c1 | 8.52% [at 0.16 µM]
41 | COc1cccc(S(=O)(=O)N2CCCCN3[C@H](C2)[C@@H](c2ccc(C#CCC(C)C)cc2)[C@@H]3CO)c1 | 100% [at 0.08 µM]
42 | O=S(=O)(c1ccccc1)N1CCCCN2[C@H](C1)[C@H](c1ccc(C#CC3CCCC3)cc1)[C@@H]2CO | 27.4% [at 5 µM]
43 | COc1cccc(S(=O)(=O)N2CCCCN3[C@H](CO)[C@@H](c4ccc(C#CCC(C)C)cc4)[C@@H]3C2)c1 | 106%
44 | COc1cc(C(=O)N2CCC3(CC2)Nc2cc(F)ccc2-n2cccc23)cc(OC)c1OC | 5.03% [at 0.68 µM]
45 | COc1cccc(NC(=O)Nc2ccc(-c3nc(-c4ccc(C)cc4)co3)cc2)c1 | 21.2% [at 0.16 µM]

From PubChem BioAssay AID1259418 (Broad Institute, 2018)
